Common to all, as to experiment: MAPPIT interaction score (arbitrary units); higher = stronger binary interaction signal, active = hit call of the paper
One test addresses CG15482. Particulars: MAPPIT configuration: N-N; pair source set: screen_1;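 active = MAPPIT score above the 99th percentile of random reference set scores in the same batch; inactive = at or below it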.
The target of another test is CG33096. Particulars: MAPPIT configuration: N-N; pair source set: Finley_Y2H.
The target in a further test is CG15529. Particulars: MAPPIT configuration: N-C; pair source set: screen_4.
For another test, the target named is CG15576. Particulars: MAPPIT configuration: N-N; pair source set: Curagen_low_conf.
The next test concerns the target CG15514. Particulars: MAPPIT configuration: N-N.
In the next test the target is CG17162. To be noted: MAPPIT configuration: N-C.
In another test the target is CG15728. Particulars: MAPPIT configuration: N-C; pair source set: screen_3.
A further test deals with CG17776. To be noted: MAPPIT configuration: N-N; pair source set: Lit-BS-16.
The target in the next test is CG16904. To be noted: MAPPIT configuration: N-N; pair source set: Curagen_low_conf.
The target in a further test is CG2865. To be noted: MAPPIT configuration: N-N; pair source set: Curagen_low_conf.
The target of another test is Cul3. Particulars: pair source set: Lit-BM-16.
Another test has as its target puc. Particulars: pair source set: Lit-BM-16.
The next test addresses spir. To be noted: MAPPIT configuration: N-N; pair source set: Curagen_low_conf.
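Note: HEK293T cells with Epo stimulation, STAT-responsive firefly luciferase reporter, fold induction versus unstimulated cells divided by the larger fold induction of two negative controls lacking either bait or prey.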

B1: trbd (protein)
chain: MCDTKDDAQKWKCETCTYENYPSSLKCTMCQASKPLLNEDIFRLSPAQESCTVAEEAAAVEVAVMSPTPSSTCYSLQPQSQARQSNVADSEKWPCKVCTYLNWPRSLRCVQCCTKRGGEAIERGKKDMDNEADGDRAGEALQALRISGSEENLANKPVQLIGATASHRLSLSRGIDDATHLNNLANASHNQSQSQHRQPVLQQQMQLQLQPQQQRESSSSAAVPPQQQKQCYVSKWACNSCTYENWPRSIKCSMCGKTREREISGSQNDLHASSSLNSQEENQQQLQQPNVDTVSVNNSFNKKHIYQLGSSETINNCDTLQERQERRQRQIRRQVDWQWLNACLGVVENNYSAVEAYLSCGGNPARSLTSTEIAALNRNSAFDVGHTLIHLAIRFHREEMLPMLLDQISGSGPGIKRVPSYVAPDLAADIRRHFANTLRLRKSGLPCHYVQKHATFALPAEIEELPIPIQEQLYDELLDRDAQKQLETPPPALNWSLEITARLSSRMFVLWNRSAGDCLLDSAMQATWGVFDRDNILRRALADTLHQCGHVFFTRWKEYEMLQASMLHFTLEDSQFEEDWSTLLSLAGQPGSSLEQLHIFALAHILRRPIIVYGVKYVKSFRGEDIGYARFEGVYLPLFWDQNFCTKSPIALGYTRGHFSALVPMEPFTRIDGRRDDVEDVTYLPLMDCELKLLPIHFLTQSEVGNEESMMRQWLDVCVTDGGLLVAQQKLSKRPLLVAQMLEEWLNHYRRIAQVITAPFIRRPQITHYSSDGDSDEE
Take B1: the MAPPIT interaction score in the test with CG15482 was -0.138 (inactive); with CG33096, 0.0624 (inactive).

B2: CG3817 (protein)
chain: MALLTEKRVKKTHAPASDSSPEESDSEGSQNSASEAEGNAGWADSIQKVLKTTKPKTQKKTVLARAKKSQAAVRFQKDAANKKPGFDFEIEKADVKEEDEGDNHEDEKPQASALDATLTKQQRKNVPLQLRVKPSFRDMERERTLRKVATRGVVQFFNAVRIQQKDLQQQLEEAGPLDSRQDAVLNNINKRKFLDVLMSGKRAKSTPVDNAVKKEEQETDDDDEDKGSSGKKKSEWSVLREDFMTNKKIKHWDEEDDDEEGHNDEADDSDYDDGEE
As to B2, the MAPPIT interaction score with CG15529 was 1.02 (inactive).

B3: Yp3 (protein)
chain: MMSLRICLLATCLLVAAHASKDASNDRLKPTKWLTATELENVPSLNDITWERLENQPLEQGAKVIEKIYHVGQIKHDLTPSFVPSPSNVPVWIIKSNGQKVECKLNNYVETAKAQPGFGEDEVTIVLTGLPKTSPAQQKAMRRLIQAYVQKYNLQQLQKNAQEQQQQLKSSDYDYTSSEEAADQWKSAKAASGDLIIIDLGSTLTNFKRYAMLDVLNTGAMIGQTLIDLTNKGVPQEIIHLIGQGISAHVAGAAGNKYTAQTGHKLRRITGLDPAKVLSKRPQILGGLSRGDADFVDAIHTSTFAMGTPIRCGDVDFYPNGPSTGVPGSENVIEAVARATRYFAESVRPGSERNFPAVPANSLKQYKEQDGFGKRAYMGLQIDYDLRGDYILEVNAKSPFGQRSPAHKQAAYHGMHHAQN
As to B3, the MAPPIT interaction score in the test with CG15576 was 0.532 (inactive).

B4: Spt6 (protein)
chain: MAEFLDSEAEESEEEEELDVNERKRLKKLKAAVSDSSEEEEDDEERLREELKDLIDDNPIEEDDGSGYDSDGVGSGKKRKKHEDDDLDDRLEDDDYDLIEENLGVKVERRKRFKRLRRIHDNESDGEEQHVDEGLVREQIAEQLFDENDESIGHRSERSHREADDYDDVDTESDADDFIVDDNGRPIAEKKKKRRPIFTDASLQEGQDIFGVDFDYDDFSKYEEDDYEDDSEGDEYDEDLGVGDDTRVKKKKALKKKVVKKTIFDIYEPSELKRGHFTDMDNEIRKTDIPERMQLREVPVTPVPEGSDELDLEAEWIYKYAFCKHTVSEQEKPESREKMRKPPTTVNKIKQTLEFIRNQQLEVPFIAFYRKEYVKPELNIDDLWKVYYYDGIWCQLNERKRKLKVLFEKMRQFQLDTLCADTDQPVPDDVRLILDSDFERLADVQSMEELKDVHMYFLLNYSHELPRMQAEQRRKAIQERREAKARRQAAAAENGDDAAEAIVVPEPEDDDDPELIDYQLKQASNSSPYAVFRKAGICGFAKHFGLTPEQYAENLRDNYQRNEITQESIGPTELAKQYLSPRFMTTDEVIHAAKYVVARQLAQEPLLRKTMREVYFDRARINIRPTKNGMVLIDENSPVYSMKYVAKKPVSDLFGDQFIKLMMAEEEKLLEITFLEEFEGNACANGTPGDYVEESKALYQLDQFAKHVQEWNKLRAECVQLALQKWVIPDLIKELRSTLHEEAQQFVLRSCTGKLYKWLKVAPYKPQLPPDFGYEEWSTLRGIRVLGLAYDPDHSVAAFCAVTTVEGDISDYLRLPNILKRKNSYNLEEKAQKLADLRKLSDFIKMKKPHIVVIGAESRDAQNIQADIKEILHELETSEQFPPIEVEIIDNELAKIYANSKKGESDFKEYPPLLKQAASLARKMQDPLVEYSQLCDADDEILCLRYHPLQERVPREQLLEQLSLQFINRTSEVGLDINLMVQNSRTINLLQYICGLGPRKGQALLKLLKQSNQRLENRTQLVTVCHLGPRVFINCSGFIKIDTSSLGDSTEAYVEVLDGSRVHPETYEWARKMAIDAMEYDDEETNPAGALEEILESPERLKDLDLDAFAVELERQGFGSKSITLYDIRNELSCLYKDYRTPYTKPSAEELFDMLTKETPDSFYVGKCVTAMVTGFTYRRPQGDQLDSANPVRLDSNESWQCPFCHKDDFPELSEVWNHFDANACPGQPSGVRVRLENGLPGFIHIKNLSDRQVRNPEERVRVSQMIHVRIIKIDIDRFSVECSSRTADLKDVNNEWRPRRDNYYDYVTEEQDNRKVSDAKARALKRKIYARRVIAHPSFFNKSYAEVVAMLAEADQGEVALRPSSKSKDHLTATWKVADDIFQHIDVREEGKENDFSLGRSLWIGTEEFEDLDEIIARHIMPMALAARELIQYKYYKPNMVTGDENERDVMEKLLREEKANDPKKIHYFFTASRAMPGKFLLSYLPKTKVRHEYVTVMPEGYRFRGQIFDTVNSLLRWFKEHWLDPTATPASASASNLTPLHLMRPPPTISSSSQTSLGPQAPYSVTGSVTGGTPRSGISSAVGGGGSSAYSITQSITGYGTSGSSAPGAGVSSSHYGSSSTPSFGAINTPYTPSGQTPFMTPYTPHASQTPRYGHNVPSPSSQSSSSQRHHYGSSSGTGSTPRYHDMGGGGGGGVGGGGGSNAYSMQPHHQQRAKENLDWQLANDAWARRRPQQHQSHQSYHAQQQHHHSQQQPHMGMSMNMGITMSLGRGTGGGGGGGYGSTPVNDYSTGGGHNRGMSSKASVRSTPRTNASPHSMNLGDATPLYDEN
For B4, the MAPPIT interaction score with CG15514 (pair source set: screen_1) was 2.16 (inactive); with CG15514 (pair source set: screen_2), 1.63 (inactive).

B5: p38c (protein)
chain: MPEFVRVAINESLWEFPDIYEFVRFLGGGSFGQVAKVRLRGTENYFAMKRLMRPFEREEDAKGTYREIRLLKHMNHRNVISLLNVFHPPAHNMMEFQQVYLVTHLMDADLHRYSRSKRMSDQEIRIILYQILRGLKYIHSAGVVHRDLKPCNIAVNGNSEVRILDFGLSRMCADKMTDHVGTMWYLAPEIIFLRGQYTKAIDVWSVGCILAELITDRVLFRGENYVSQIRCLINIMGTPTREFITGISMERSRNYLEGYPLRQRCDFHHLFMGYDVQAIDLMEKMLEMVPEKRITAAEAMLHPYLRDLIEPHHHAEDTAPVYDQNFENMVLPVKCWKELVSHEIRNFRPDQLDLHF
B5: in the test with CG17162 (pair source set: screen_3), the MAPPIT interaction score was 0.769 (inactive).

B6: Nedd8 (protein)
chain: MLIKVKTLTGKEIEIDIEPTDKVDRIKERVEEKEGIPPQQQRLIFSGKQMNDDKTAADYKVQGGSVLHLVLALRGGDSILTPCV
For the molecule B6, the MAPPIT interaction score in the test with CG15576 was 1.7 (inactive).

B7: REPTOR-BP (protein)
chain: MADMEIQSNKMSITEETQVQTRKECGKRGRKPGRKTSTEKLDMKAKLERSRQSARECRARKKLRYQYLEELVADREKAVVALRTELERLIQWNNQLSESNTPTNNDQLLQELGILKQE
Consider B7, for which the MAPPIT interaction score was 1.49 (inactive) in the test with CG15728 and -0.21 (inactive) with CG17776.

B8: B-H1 (protein)
chain: MKDSMSILTQTPSEPNAAHPQLHHHLSTLQQQHHQHHLHYGLQPPAVAHSIHSTTTMSSGGSTTTASGIGKPNRSRFMINDILAGSAAAAFYKQQQHHQQLHHHNNNNNSGSSGGSSPAHSNNNNNINGDNCEASNVAGVGVLPSALHHPQPHPPTHPHTHPHALMHPHGKLGHFPPTAGGNGLNVAQYAAAMQQHYAAAAAAAAARNNAAAAAAAAAAAAAAGVAAPPVDGGVDGGVGLAPPAGGDLDDSSDYHEENEDCDSGNMDDHSVCSNGGKDDDGNSVKSGSTSDMSGLSKKQRKARTAFTDHQLQTLEKSFERQKYLSVQERQELAHKLDLSDCQVKTWYQNRRTKWKRQTAVGLELLAEAGNFAAFQRLYGGSPYLGAWPYAAAAGAAHGATPHTNIDIYYRQAAAAAAMQKPLPYNLYAGVPSVGVGVGVGVGPAPFSHLSASSSLSSLSSYYQSAAAAASAANPGGPHPVAPPPSVGGGSPPSGLVKPIPAHSASASPPPRPPSTPSPTLNPGSPPGRSVDSCSQSDDEDQIQV
With B8, the MAPPIT interaction score with CG17162 (pair source set: screen_4) is 4.06 (active).

B9: rdx (protein)
chain: MFEPYVKIKKKRSVNEIYENENLEQQQHHLQQQQQQPATSDNCCCENGEPQNAPEVATATVAATSVAATSAAATVATGAAASSSSSGNCSRLQQLISTPPVLLRRSSLQQQQHQQQQHHPHTPAATATPPQQQQQQQAAPSVLQQHLGHLNYESGATAAAAATAAAAAATVATSRSGSATLAQHLATPSNILQAAFGSSNLQHILTRSAPSPSSSAISSNNCSSACAGNTHYNGGNSNSGSSSSNSNHHSNSIIASRLFGAASSSSSSSSSSASASSSSVAASSSSSSHHLHSHHSALTNSITNRINQSIRRHLNQQQHHHPLSASSSSASASPSASTSSSSSYQQSSVQQQHYNCAHPAQQQQHHHHHHSSSSSSSSSSSSSHHHHNSSSSSNSNNQQQPQQSPLCLVLLVKCPNSKEFCNAAANFCDKRLPVNECQASQTARVTSNLHASSSTMAVSRVPSPPLPEVNTPVAENWCYTQVKVVKFSYMWTINNFSFCREEMGEVLKSSTFSAGANDKLKWCLRVNPKGLDEESKDYLSLYLLLVSCNKSEVRAKFKFSILNAKREETKAMESQRAYRFVQGKDWGFKKFIRRDFLLDEANGLLPEDKLTIFCEVSVVADSVNISGQSNIVQFKVPECKLSEDLGNLFDNEKFSDVTLSVGGREFQAHKAILAARSDVFAAMFEHEMEERKLNRVAITDVDHEVLKEMLRFIYTGKAPNLEKMADDLLAAADKYALEKLKVMCEEALCVNLSVETAAETLILADLHSADQLKAQTIDFINTHATDVMETSGWQNMITTHSHLIAEAFRALATQQIPPIGPPRKRVKMS
B9: the MAPPIT interaction score is -0.125 (inactive) with CG16904; -0.131 (inactive) with CG2865; 1.12 (inactive) in the test with Cul3 (MAPPIT configuration: N-C); 0.911 (inactive) with Cul3 (MAPPIT configuration: N-N); 0.404 (inactive) in the test with puc (MAPPIT configuration: N-C); 0.467 (inactive) in the test with puc (MAPPIT configuration: N-N). For the same molecule, the MAPPIT interaction score with spir was 0.125 (inactive).

These data come from the supplement of paper PMC10105736.
